According to PubChem BioAssay (NCATS):
Records with an inconclusive call do not appear. Where a call stands in place of a potency, no number is given. Active and inactive are the calls of the source. Unless noted, calls come from the whole dose curve; as a rule, active = well fitted curve in the direction sought with a large enough effect; inconclusive = small, poorly fitted or top-dose-only effect, or another doubt; inactive = no such curve, though single readings can be large; an effect the other way counts as inactive or inconclusive.

Columns and labels:
[1] = qHTS for differential inhibitors of proliferation of Plasmodium falciparum line D10 (AID 1877);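 note: parasites grown with compound for 72 h before DNA staining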; note: potency is the fitted concentration of half-maximal effect
[2] = qHTS for differential inhibitors of proliferation of Plasmodium falciparum line W2 (AID 1883); conditions: Potency: Plasmodium falciparum W2 proliferation inhibition;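 note: parasites grown with compound for 72 h before lysis and staining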; note: potency is the fitted concentration of half-maximal effect
[3] = qHTS for differential inhibitors of proliferation of Plasmodium falciparum line HB3 (AID 1886); conditions: Potency: Plasmodium falciparum HB3 proliferation inhibition;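 note: parasites grown with compound for 72 h before SYBR Green readout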; note: potency is the fitted concentration of half-maximal effect
[4] = target: Ferritin light chain (Equus caballus) (UniProt P02791); assay: qHTS Validation Assay for Identification of Novel General Anesthetics (AID 2323); note: series mostly up to about 77 µM
Chain of Ferritin light chain (Equus caballus) (P02791 2-175 limits assumed): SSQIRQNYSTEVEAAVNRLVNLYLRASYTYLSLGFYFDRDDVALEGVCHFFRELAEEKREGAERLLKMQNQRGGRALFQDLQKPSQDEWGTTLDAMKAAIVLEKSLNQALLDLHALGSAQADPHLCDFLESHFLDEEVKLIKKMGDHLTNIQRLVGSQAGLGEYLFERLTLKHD
Outline: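 Fluorescence at 535 nm (excitation 380 nm) reported loss of 1-AMA binding to horse-spleen apoferritin (10 uM) in PBS with 50% saturated 1-aminoanthracene, after 10 min room-temperature incubation with compound; values from Hill fits of normalized response.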

[5] = target: ATP-dependent DNA helicase Q1 (Homo sapiens) (UniProt P46063); assay: qHTS Validation Assay for Inhibitors of RecQ-Like Dna Helicase 1 (RECQ1) (AID 2353); note: potency is the fitted concentration of half-maximal effect
Chain of ATP-dependent DNA helicase Q1 (Homo sapiens) (P46063 whole entry, looked up): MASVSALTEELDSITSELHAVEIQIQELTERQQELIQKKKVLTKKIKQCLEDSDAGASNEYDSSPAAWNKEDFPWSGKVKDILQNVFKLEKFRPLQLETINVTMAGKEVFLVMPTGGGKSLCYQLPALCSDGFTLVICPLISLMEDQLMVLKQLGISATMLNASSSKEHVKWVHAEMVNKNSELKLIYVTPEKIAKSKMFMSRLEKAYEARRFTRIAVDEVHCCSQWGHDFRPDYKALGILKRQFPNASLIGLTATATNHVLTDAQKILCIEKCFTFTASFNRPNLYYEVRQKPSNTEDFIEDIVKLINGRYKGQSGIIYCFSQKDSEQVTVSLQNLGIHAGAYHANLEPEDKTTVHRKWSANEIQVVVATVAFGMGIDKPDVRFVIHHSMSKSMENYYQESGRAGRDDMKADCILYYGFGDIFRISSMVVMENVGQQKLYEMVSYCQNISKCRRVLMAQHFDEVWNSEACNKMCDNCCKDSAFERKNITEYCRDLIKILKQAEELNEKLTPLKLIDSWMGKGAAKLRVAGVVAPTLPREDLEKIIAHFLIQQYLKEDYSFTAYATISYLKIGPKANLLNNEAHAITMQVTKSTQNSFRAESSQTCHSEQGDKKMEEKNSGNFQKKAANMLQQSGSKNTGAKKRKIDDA
Outline: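 RECQ1T1 50 nM; forked duplex (20 bp + 30-nt ss tails) 200 nM, ATP 2 mM final; pH 8.0, 2 mM MgCl2, 2.5 ug/ml poly(dI-dC); 15 min compound preincubation; discontinuous kinetic read over 2 h at RT.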

[6] = target: RecQ-like DNA helicase BLM (Homo sapiens) (UniProt P54132); assay: qHTS Validation Assay for Inhibitors of Bloom's syndrome helicase (BLM) (AID 2364); note: potency is the fitted concentration of half-maximal effect
Chain of RecQ-like DNA helicase BLM (Homo sapiens) (P54132 whole entry, looked up): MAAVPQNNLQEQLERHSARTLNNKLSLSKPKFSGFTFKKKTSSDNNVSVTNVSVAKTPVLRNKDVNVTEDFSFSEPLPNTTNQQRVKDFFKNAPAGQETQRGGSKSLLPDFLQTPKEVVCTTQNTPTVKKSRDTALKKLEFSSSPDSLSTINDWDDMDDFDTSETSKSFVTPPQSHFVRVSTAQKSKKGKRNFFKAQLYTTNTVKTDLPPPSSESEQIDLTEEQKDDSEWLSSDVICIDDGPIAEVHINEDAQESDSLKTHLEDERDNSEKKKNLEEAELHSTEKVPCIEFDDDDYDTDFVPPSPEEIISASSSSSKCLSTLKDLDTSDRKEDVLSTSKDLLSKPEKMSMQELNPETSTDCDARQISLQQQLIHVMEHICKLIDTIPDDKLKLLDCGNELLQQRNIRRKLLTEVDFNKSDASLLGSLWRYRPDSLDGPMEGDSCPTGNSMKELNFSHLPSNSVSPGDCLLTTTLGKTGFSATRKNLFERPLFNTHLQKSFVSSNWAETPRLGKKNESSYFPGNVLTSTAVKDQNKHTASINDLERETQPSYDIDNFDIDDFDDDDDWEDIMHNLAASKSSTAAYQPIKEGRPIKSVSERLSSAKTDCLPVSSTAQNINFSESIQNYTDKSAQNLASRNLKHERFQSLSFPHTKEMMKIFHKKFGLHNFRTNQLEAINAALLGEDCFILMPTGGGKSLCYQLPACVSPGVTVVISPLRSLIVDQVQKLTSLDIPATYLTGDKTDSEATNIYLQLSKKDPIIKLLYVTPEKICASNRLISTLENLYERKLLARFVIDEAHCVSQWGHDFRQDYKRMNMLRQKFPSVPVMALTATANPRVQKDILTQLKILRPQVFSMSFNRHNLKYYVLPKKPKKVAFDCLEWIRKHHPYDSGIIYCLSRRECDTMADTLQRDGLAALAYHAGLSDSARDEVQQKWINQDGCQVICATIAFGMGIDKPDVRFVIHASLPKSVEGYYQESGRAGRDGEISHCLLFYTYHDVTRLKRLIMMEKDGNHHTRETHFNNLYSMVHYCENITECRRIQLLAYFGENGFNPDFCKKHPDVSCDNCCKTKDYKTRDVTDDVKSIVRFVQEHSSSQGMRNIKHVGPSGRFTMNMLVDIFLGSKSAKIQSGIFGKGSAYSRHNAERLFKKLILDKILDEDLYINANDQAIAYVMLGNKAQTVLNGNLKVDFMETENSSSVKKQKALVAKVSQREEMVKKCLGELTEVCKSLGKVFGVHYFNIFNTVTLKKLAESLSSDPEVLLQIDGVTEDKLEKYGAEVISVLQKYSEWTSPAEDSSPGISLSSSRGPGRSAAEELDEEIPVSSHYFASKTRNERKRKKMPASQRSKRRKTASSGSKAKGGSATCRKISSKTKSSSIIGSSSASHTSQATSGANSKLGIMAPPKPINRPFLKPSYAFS
Outline: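 50 nM BLM preincubated 15 min at room temperature with compound in pH 8.0 Tris buffer containing 2.5 ug/ml poly(dI-dC); started with 200 nM TAMRA/BHQ-2 forked duplex and 2 mM ATP (final). Unwinding read as TAMRA fluorescence increase, two reads 2 h apart.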

[7] = qHTS Assay for Modulators of Human Peripheral Myelin Protein 22 (PMP22) Expression/Activity (AID 1967; active = well fitted curve in the direction sought with a large enough effect in the signal ratio; the % refers to the signal ratio)
Outline: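 Luminescence ratio of Pmp22 promoter-driven green luciferase to EF-alpha-driven red luciferase, in engineered mouse MSC80 Schwann cells, served as read-out. Compounds were incubated 24h; untreated cells defined 0% Activity; curves were classified by r2, magnitude and activity.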

[8] = qHTS for differential inhibitors of proliferation of Plasmodium falciparum line Dd2 (AID 1882); conditions: Potency: Plasmodium falciparum Dd2 proliferation inhibition; note: nearly all actives have a fitted effect of over 65% in size; note: potency is the fitted concentration of half-maximal effect
Outline: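 RBC culture, 0.3% parasitemia / 2.5% Hct final; cpd added by pin tool in DMSO; 72 h, 37 C, 5% CO2; lysis buffer + SYBR Green I, o/n RT dark; FI 485/535; norm. to artemisinin 0.29 uM and DMSO.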

Row | SMILES | Potency [1] | Potency [2] | Potency [3] | Potency [4] | Potency [5] | Potency [6] | outcome [7] | Potency [8]
1 | CC(N)=O | inactive | inactive | inactive | inactive |  |  |  | 
2 | CC(=O)NNC(=O)N1Cc2ccccc2Oc2ccc(Cl)cc21 | inactive | inactive | inactive | inactive | inactive | inactive |  | 
3 | C#CCn1c(=O)c2c(ncn2C)n(C)c1=O | inactive | inactive | inactive | inactive | inactive |  | inactive | 
4 | c1ccc2c(c1)CC(N1CCN(c3cccc4c3OCCO4)CC1)C2 | inactive | 5.01 µM (active) |  |  | inactive | inactive |  | 
5 | Cn1cc(C(F)(F)F)nc1-c1ccc(OCC(O)CNCCOc2ccc(O)c(C(N)=O)c2)cc1 (stereo not drawn) | 3.16 µM (active) | 10 µM (active) | 5.62 µM (active) | inactive |  | inactive |  | 
6 | Cc1cccc(C2CN(C)CCc3c2cc(O)c(O)c3Cl)c1 (stereo not drawn) | 11.2 µM (active) | 7.08 µM (active) | 12.6 µM (active) | inactive |  | inactive |  | 
7 | COC(=O)C(C)(N)Cc1ccc(O)cc1 (stereo not drawn) |  | 12.6 µM (active) |  | inactive | inactive | inactive | inactive | inactive
8 | COCc1nc2c([nH]1)c(=O)n(C)c(=O)n2CC(C)C | inactive |  | inactive | inactive | inactive |  | inactive | 
9 | CCCC[C@@]1(C2CCCC2)Cc2cc(OCC(=O)O)c(Cl)c(Cl)c2C1=O |  | 10 µM (active) |  | inactive | inactive |  | inactive | inactive
10 | O=S(=O)(c1cccc2c(Cl)cccc12)N1CCCNCC1 |  | 1.58 µM (active) |  | inactive | inactive | inactive |  | 4.47 µM (active)
11 | Nc1ccc2c3c(cccc13)C(=O)NC2=O | inactive |  | inactive | inactive |  |  |  | 
12 | CCCCCCCC/C=C\CCCCCCCC(=O)NCCc1ccc(O)c(O)c1 |  | 7.94 µM (active) | 12.6 µM (active) |  | inactive |  |  | 8.91 µM (active)
13 | CC(=O)O[C@H]1CC2(C)[C@@H](C[C@@H](O)[C@H]3[C@@]4(C)CC[C@@H](O)[C@@H](C)[C@@H]4CC[C@@]32C)C1=C(CCC=C(C)C)C(=O)O (stereo partly drawn) |  | 10 µM (active) |  | inactive | inactive | inactive | inactive | inactive
14 | CCCn1c(=O)c2c(ncn2C)n(CCC)c1=O | inactive |  | inactive | inactive | inactive |  |  | 
15 | NC(N)=NC(N)=Nc1cccc(Cl)c1 |  | 5.01 µM (active) | 8.91 µM (active) | inactive | inactive |  |  | inactive
16 | N#C/C(=C\c1ccc(O)c(O)c1)C(=O)NCCc1ccccc1 |  | 10 µM (active) | 11.2 µM (active) |  |  |  |  | 11.2 µM (active)
17 | Nc1nc2[nH]c(=O)cnc2c(=O)[nH]1 | inactive | inactive | inactive |  | inactive | inactive |  | 
18 | COc1ccccc1N1CCN(CCCNc2c(C)c(=O)n(C)c(=O)n2C)CC1 |  | 8.91 µM (active) |  | inactive | inactive | inactive |  | inactive
19 | NC1(C(=O)O)CC1 |  | 12.6 µM (active) |  | inactive | inactive |  |  | inactive
20 | COc1cc(CNC(=O)CCCCCCC(C)C)ccc1O | inactive |  | inactive |  | inactive |  |  | 

Row | SMILES | Potency [1] | Potency [2] | Potency [3] | Potency [4] | Potency [5] | Potency [6] | outcome [7] | Potency [8]
21 | O=c1onc2cnc3ccccc3n12 |  | inactive | 5.62 µM (active) | inactive | inactive | inactive |  | inactive
22 | Cc1nc(N=Nc2cc(S(=O)(=O)O)c3cc([N+](=O)[O-])cc(S(=O)(=O)O)c3c2)c(COP(=O)(O)O)c(C=O)c1O |  | inactive |  |  | 11.2 µM (active) | inactive | inactive | inactive
23 | COC(=O)C1=C(C)NC(C)=C([N+](=O)[O-])C1c1ccccc1C(F)(F)F (stereo not drawn) | inactive | 12.6 µM (active) |  |  | inactive |  |  | 
24 | O=C(O)C1CCCNC1 (stereo not drawn) | inactive |  | inactive | inactive | inactive | inactive | inactive | 
25 | O=C(N[C@@H](Cc1ccccc1)C(=O)CCl)OCc1ccccc1 |  | 8.91 µM (active) | 14.1 µM (active) | inactive | inactive |  |  | 11.2 µM (active)
26 | CCN(CC)CCCCCCCCOC(=O)c1cc(OC)c(OC)c(OC)c1 |  | 3.55 µM (active) |  | inactive | inactive | inactive |  | 8.91 µM (active)
27 | CC(C)(CO)Cc1cc(C(C)(C)C)c(O)c(C(C)(C)C)c1 |  | 10 µM (active) |  |  | inactive |  |  | inactive
28 | NCC(O)c1ccc(O)c(O)c1 (stereo not drawn) |  | 11.2 µM (active) |  | inactive | inactive |  |  | inactive
29 | C=CC1(C)CC(=O)C2(O)C(C)(O1)C(OC(C)=O)C(O)C1C(C)(C)CCC(O)C12C (stereo not drawn) | inactive |  |  | inactive | inactive |  |  | 
30 | Oc1cc2c(cc1O)C(c1ccccc1)CNCC2 (stereo not drawn) |  | 11.2 µM (active) |  | inactive | inactive |  | inactive | inactive
31 | CCCC(=O)NCCc1c2n(c3ccc(OC)cc13)CCCc1ccccc1-2 | 12.6 µM (active) | 7.94 µM (active) | 11.2 µM (active) |  | inactive |  |  | 
32 | C[C@H](NC(=O)/C(C#N)=C/c1ccc(O)c(O)c1)c1ccccc1 | 12.6 µM (active) | 10 µM (active) | 12.6 µM (active) |  | inactive |  |  | 
33 | Cn1c(=O)[nH]c2ncn(C)c2c1=O |  | inactive | 12.6 µM (active) | inactive | inactive |  |  | inactive
34 | O=c1ccc2c(OCCCCc3ccccc3)c3ccoc3cc2o1 | 12.6 µM (active) | 10 µM (active) |  | inactive | inactive |  |  | 
35 | CC1=C(/C=C/C(C)=C/C=C/C(C)=C\C(=O)O)C(C)(C)CCC1 |  | 8.91 µM (active) | 10 µM (active) |  |  |  |  | 10 µM (active)
36 | CC(C)(C)c1cc(/C=C(\C#N)C(N)=S)cc(C(C)(C)C)c1O | 8.91 µM (active) | 2.82 µM (active) | 6.31 µM (active) |  | inactive |  |  | 
37 | CCCCCCCCCCCCCCC[C@H](O)[C@H](N)CO |  | 12.6 µM (active) |  |  |  |  | inactive | inactive
38 | Fc1ccc(CN(C2=NCCN2)c2c(Cl)cccc2Cl)cc1 |  | 3.55 µM (active) |  | inactive | inactive | inactive |  | 7.94 µM (active)
39 | Nc1ncnc2c1c(-c1ccc(Oc3ccccc3)cc1)cn2C1CCCC1 | 12.6 µM (active) | 3.55 µM (active) | 12.6 µM (active) |  | inactive |  |  | 
40 | N=S(=O)(O)Cc1noc2ccccc12 | inactive |  | inactive | inactive | inactive |  | inactive | 

Row | SMILES | Potency [1] | Potency [2] | Potency [3] | Potency [4] | Potency [5] | Potency [6] | outcome [7] | Potency [8]
41 | O=c1[nH]c2ccccc2c2ccccc12 |  |  | inactive | inactive | inactive |  |  | 
42 | O=C(O)C1=CC(=C(c2ccc(O)c(C(=O)O)c2)c2ccc(O)c(C(=O)O)c2)C=CC1=O |  |  |  | inactive |  | 0.794 µM (active) |  | inactive
43 | O=C1NC(=O)c2cc(Nc3ccccc3)c(Nc3ccccc3)cc21 |  | 10 µM (active) | 8.91 µM (active) | inactive | inactive |  |  | 
44 | S=C(S)N1CCCC1 |  |  |  | inactive | inactive | inactive |  | 
45 | N[C@@H](Cc1c[nH]c2ccccc12)C(=O)O |  |  |  | inactive | inactive |  |  | inactive
46 | NOCC(=O)O |  |  |  | inactive | inactive | inactive | inactive | inactive
47 | O=C(OCCN1CCOCC1)C1(c2ccccc2)CCCCC1 |  | 4.47 µM (active) |  | inactive |  | inactive | inactive | 
48 | N=C(N)SCCN |  |  |  |  | inactive | inactive | inactive | inactive
49 | O=c1cc(-c2ccccc2)[nH]c2nc(Cl)ccc12 |  | 10 µM (active) |  | inactive | inactive |  |  | 
50 | COc1ccccc1N1CCN(CCN(C(=O)c2ccc(F)cc2)c2ccccn2)CC1 |  | 8.91 µM (active) |  | inactive | inactive |  |  | 
51 | Cc1ccccc1/C=C/C1=NCCN1 |  | 12.6 µM (active) | 12.6 µM (active) | inactive | inactive | inactive |  | 
52 | Cn1cc(C(=O)OCC2CCN(CCNS(C)(=O)=O)CC2)c2ccccc21 |  | 8.91 µM (active) |  | inactive |  | inactive |  | 
53 | C=C1C(=O)O[C@@H]2[C@H]3O[C@]3(C)CCC=C(C)CC[C@@H]12 |  | 10 µM (active) | 11.2 µM (active) |  | inactive | inactive |  | 
54 | C/C(=C\c1ccc(C(=O)O)cc1)c1ccc2c(c1)C(C)(C)CCC2(C)C |  |  | inactive | inactive |  |  |  | inactive
55 | CCC(=O)N1CCN(C(=O)c2ccccc2)CC1 |  |  |  | inactive | inactive |  | inactive | inactive
56 | Cc1nc2c(OCc3ccccc3)cccn2c1CC#N |  |  | inactive | inactive |  |  |  | inactive
57 | OC[C@H]1O[C@@H](n2cnc3cncnc32)[C@H](O)[C@@H]1O |  |  |  | inactive |  |  | inactive | inactive
58 | Nc1ccc(CCNc2ncnc3c2ncn3C2OC(CO)C(O)C2O)cc1 (stereo not drawn) |  |  | inactive | inactive | inactive |  | inactive | 
